Measurements taken from PubChem BioAssay (NCI).
Compounds without any hit were thinned out: in the full panel of roughly 83,000, 20% have a hit.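 Cell lines were cultured in 96-well plates, exposed to a single compound concentration, and assessed for percent growth 48 hours later.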 A number with no mark means an inactive call. Active and inactive are the calls of the source. How the source made its calls: active means growth percent below 10; inactive means the rest.

Legend:
Experiment in all cases: NCI-60 one-dose screen, 48 h (100 = growth as untreated, 0 = no growth, -100 = all killed)
[1] = test system: SK-MEL-2 melanoma
[2] = test system: EKVX NSCLC; details: 10 µM unless noted
[3] = test system: SN12C renal
[4] = test system: UO-31 renal
[5] = test system: TK-10 renal; details: 10 µM unless noted
[6] = test system: ACHN renal
[7] = test system: CAKI-1 renal; details: 10 µM unless noted
[8] = test system: A498 renal
[9] = test system: CCRF-CEM leukemia; details: 10 µM unless noted
[10] = test system: MOLT-4 leukemia
[11] = test system: SR leukemia; details: 10 µM unless noted
[12] = test system: RPMI-8226 leukemia
[13] = test system: OVCAR-8 ovarian
[14] = test system: OVCAR-5 ovarian
[15] = test system: OVCAR-4 ovarian
[16] = test system: SK-OV-3 ovarian
[17] = test system: IGROV1 ovarian; details: 10 µM unless noted
[18] = test system: OVCAR-3 ovarian
[19] = test system: HS 578T breast
[20] = test system: NCI/ADR-RES ovarian

`Cc1cc(-c2ccc(N=Nc3c(C)nn(-c4ccc(S(=O)(=O)O)cc4)c3O)c(C)c2)ccc1N=Nc1ccc(O)c(C(=O)O)c1` gave a growth ([1]; 10 µM unless noted) of 73%, a growth [2] of 104% and a growth ([3]; 10 µM unless noted) of 95.8%. The growth ([4]; 10 µM unless noted) was 69.1%, the growth [5] was 141% and the growth ([6]; 10 µM unless noted) was 98%. The growth [7] was 100%, the growth ([8]; 10 µM unless noted) was 120% and the growth [9] was 99.4%. It also gave a growth ([10]; 10 µM unless noted) of 102%, a growth [11] of 86% and a growth ([12]; 10 µM unless noted) of 81.7%. For the same compound, the growth ([13]; 10 µM unless noted) was 95.7%, the growth ([14]; 10 µM unless noted) was 94.4% and the growth ([15]; 10 µM unless noted) was 106%. The growth ([16]; 10 µM unless noted) was 96.9%, the growth [17] was -9.24% (active) and the growth ([18]; 10 µM unless noted) was 106%. It also gave a growth ([19]; 10 µM unless noted) of 91.8% and a growth ([20]; 10 µM unless noted) of 104%.
`Nc1ccc(Cl)c(S(=O)(=O)O)c1` was tested, and the growth ([1]; 10 µM unless noted) was 88.2%, the growth [2] was 106% and the growth ([3]; 10 µM unless noted) was 96.6%. For the same compound, the growth ([4]; 10 µM unless noted) was 77.9%, the growth [5] was 98.5% and the growth ([6]; 10 µM unless noted) was 97.2%. For the same compound, the growth [7] was 95.2%, the growth ([8]; 10 µM unless noted) was 84% and the growth [9] was 106%. For the same compound, the growth ([10]; 10 µM unless noted) was 109%, the growth [11] was 103% and the growth ([12]; 10 µM unless noted) was 111%. The growth ([13]; 10 µM unless noted) was 93.3%, the growth ([14]; 10 µM unless noted) was 95.7% and the growth ([15]; 10 µM unless noted) was 106%. It also gave a growth ([16]; 10 µM unless noted) of 99.5%, a growth [17] of 102% and a growth ([18]; 10 µM unless noted) of 101%. It also gave a growth ([19]; 10 µM unless noted) of 98.8% and a growth ([20]; 10 µM unless noted) of 103%.
`O=c1ccn2c(n1)OC1CC2OC1COC(c1ccccc1)(c1ccccc1)c1ccccc1` (configuration not stated) gave a growth ([1]; 10 µM) of 113%, a growth ([1]; 100 µM) of 31.5% and a growth [2] of 96.3% [100 µM]. It also gave a growth ([3]; 10 µM) of 103%, a growth ([3]; 100 µM) of 69.2% and a growth ([4]; 10 µM) of 97%. For the same compound, the growth ([4]; 100 µM) was 89.9%, the growth [5] was 134% [100 µM] and the growth ([6]; 10 µM) was 92%. For the same compound, the growth ([6]; 100 µM) was 82.5%, the growth ([8]; 10 µM) was 116% and the growth ([8]; 100 µM) was 139%. It also gave a growth [9] of 81.8% [100 µM], a growth ([10]; 10 µM) of 104% and a growth ([10]; 100 µM) of 74.4%. It also gave a growth [11] of 46.1% [100 µM], a growth ([12]; 10 µM) of 106% and a growth ([12]; 100 µM) of 58.2%. For the same compound, the growth ([13]; 10 µM) was 98.7%, the growth ([13]; 100 µM) was 84.6% and the growth ([14]; 10 µM) was 102%. The growth ([14]; 100 µM) was 101%, the growth ([15]; 10 µM) was 110% and the growth ([15]; 100 µM) was 84.7%. It also gave a growth ([16]; 10 µM) of 101%, a growth ([16]; 100 µM) of 70.9% and a growth ([18]; 10 µM) of 126%. The growth ([18]; 100 µM) was 102%, the growth ([19]; 10 µM) was 121% and the growth ([19]; 100 µM) was 95.1%. It also gave a growth ([20]; 10 µM) of 112% and a growth ([20]; 100 µM) of 103%.
With `OCCS` the growth ([1]; 10 µM unless noted) was 108%, the growth [2] was 98.8% and the growth ([3]; 10 µM unless noted) was 107%. The growth ([4]; 10 µM unless noted) was 98%, the growth [5] was 84.7% and the growth ([6]; 10 µM unless noted) was 111%. The growth [7] was 105%, the growth ([8]; 10 µM unless noted) was 66.4% and the growth [9] was 100%. It also gave a growth ([10]; 10 µM unless noted) of 92.2%, a growth [11] of 90.5% and a growth ([12]; 10 µM unless noted) of 104%. The growth ([13]; 10 µM unless noted) was 103%, the growth ([14]; 10 µM unless noted) was 104% and the growth ([15]; 10 µM unless noted) was 101%. It also gave a growth ([16]; 10 µM unless noted) of 101%, a growth [17] of 110% and a growth ([18]; 10 µM unless noted) of 105%. The growth ([19]; 10 µM unless noted) was 106% and the growth ([20]; 10 µM unless noted) was 102%.
`COc1ccc2oc3c(ccc[n+]3C)c(=O)c2c1` was tested, and the growth ([1]; 10 µM unless noted) was 99.6%, the growth [2] was 93.3% and the growth ([3]; 10 µM unless noted) was 110%. For the same compound, the growth ([4]; 10 µM unless noted) was 91.9%, the growth [5] was 97.6% and the growth ([6]; 10 µM unless noted) was 99.1%. For the same compound, the growth [7] was 98.2%, the growth ([8]; 10 µM unless noted) was 95.7% and the growth [9] was 110%. It also gave a growth ([10]; 10 µM unless noted) of 103%, a growth [11] of 119% and a growth ([12]; 10 µM unless noted) of 104%. The growth ([13]; 10 µM unless noted) was 96.5%, the growth ([14]; 10 µM unless noted) was 98.9% and the growth ([15]; 10 µM unless noted) was 108%. It also gave a growth ([16]; 10 µM unless noted) of 99.7%, a growth [17] of 108% and a growth ([18]; 10 µM unless noted) of 109%. It also gave a growth ([19]; 10 µM unless noted) of 99.8% and a growth ([20]; 10 µM unless noted) of 108%.
`COc1ccc(S(=O)(=O)c2ccc(F)cc2)cc1` showed a growth ([1]; 10 µM unless noted) of 99%, a growth [2] of 122% and a growth ([3]; 10 µM unless noted) of 97.8%. It also gave a growth ([4]; 10 µM unless noted) of 83.8%, a growth [5] of 95.4% and a growth ([6]; 10 µM unless noted) of 103%. It also gave a growth [7] of 108%, a growth ([8]; 10 µM unless noted) of 108% and a growth [9] of 84.6%. For the same compound, the growth ([10]; 10 µM unless noted) was 92.3%, the growth [11] was 87.4% and the growth ([12]; 10 µM unless noted) was 80.7%. It also gave a growth ([13]; 10 µM unless noted) of 97.3%, a growth ([14]; 10 µM unless noted) of 99.9% and a growth ([15]; 10 µM unless noted) of 100%. For the same compound, the growth ([16]; 10 µM unless noted) was 108%, the growth [17] was 120% and the growth ([18]; 10 µM unless noted) was 107%. The growth ([19]; 10 µM unless noted) was 93.9% and the growth ([20]; 10 µM unless noted) was 95.3%.
